For test [1], the system named is Zika virus NS2B-NS3 protease (linked). Kind of test: 384 well plate NINDS AMC confirmatory qHTS for Zika virus inhibitors (AID 1347163).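 For activity change, negative = inhibition: linked protease at 5 30 or 60 nM final depending on run; fluorescence of AMC released from Ac-VKTGKR-AMC peptide cleaved by the protease; top concentration of the series differs between compounds; 0% = no-inhibitor control and -100% = no-enzyme control.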 Note: nearly all actives have a fitted effect of over 50% in size. Note: potency is the fitted concentration of half-maximal effect. The method in brief:
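Enzyme (5, 30 or 60 nM final) first met test compounds for ~15 min. The AMC-tagged peptide Ac-VKTGKR-AMC followed at 30 microM. Fluorescence was then recorded at 25 min and scaled against no-enzyme and no-inhibitor wells.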

Test [2] deals with Zika virus NS2B-NS3 protease (linked construct). Kind of test: 384 well plate NINDS Rhodamine confirmatory qHTS for Zika virus inhibitors (AID 1347164).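 For activity change, negative = inhibition: top concentration of the series differs between compounds; plate controls were no-inhibitor control for no effect and no-enzyme control for full effect.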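 Note: fluorescence from protease cleavage of Ac-LKRR-rhodamine 110 substrate; nearly all actives have a fitted effect of over 65% in size.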 Note: potency is the fitted concentration of half-maximal effect. The method in brief: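 Linked protease at a final 5 nM, 30 nM or 60 nM was preincubated ~15 min with compounds, then given 10 microM Ac-LKRR-Rhodamine 110. Fluorescence (ex 485/em 538 nm) after 25 min in the dark at room temperature.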

Test [3] is described as follows: Tertiary RLuc qRT-PCR qHTS assay for Zika virus inhibitors (AID 1347169). For activity change, negative = inhibition: top concentration of the series differs between compounds; % is set by controls: 0 for no effect and ±100 for the full control effect. Note: nearly all actives have a fitted effect of over 55% in size. Note: potency is the fitted concentration of half-maximal effect. The method in brief:
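Vero cells (1,000 per well) plated overnight at 37 degrees C, treated with compound in DMSO, then infected with recombinant ZIKV-RLuc (Cambodian) at MOI 1-2 for 48-72 hrs. Live-cell Renilla luciferase substrate added; luminescence read after 1-1.5 hrs.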
On the technique in general: Quantitative PCR measures a nucleic acid by following its amplification.

Test [4] in a line: Confirmatory screen NINDS Rhodamine qHTS for Zika virus inhibitors (AID 1347161).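 For activity change, negative = inhibition: purified Zika NS2B-NS3 protease with linked NS2B cofactor domain and Rhodamine110 peptide substrate; series mostly up to about 110 µM; plate controls were no-inhibitor control for no effect and no-enzyme control for full effect.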 Note: nearly all actives have a fitted effect of over 60% in size. Note: potency is the fitted concentration of half-maximal effect. The method in brief:
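Enzyme (25 nM, linked NS2B-NS3) was preincubated 15 min with compound in 10 mM Tris-HCl pH 8.0, 0.01% Tween 20. Rhodamine110 substrate (1.5 microM) was then added and fluorescence read at start and after 15 min.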
A general note: In qHTS, concentration-response curves come from the screen itself.

Test [5] in a line: Vero cells viability qHTS for Zika virus inhibitors (AID 1347167). Note: % is set by controls: 0 for no effect and ±100 for the full control effect. The method in brief: (§1)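 Luminescent ATP readout (CellTiter Glo) after 30 min at 37 degrees C gives viability; cells in DMEM + 4% FBS were treated 24 to 48 hours with compound, following overnight attachment.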
A short description of test [6]: HepG2 cells viability qHTS for Zika virus inhibitors (AID 1347168). Note: % is set by controls: 0 for no effect and ±100 for the full control effect. The method in brief: as §1
Test [7] in a line: qHTS to identify inhibitors of the type 1 interferon - major histocompatibility complex class I in skeletal muscle: primary screen against the NCATS Pharmaceutical Collection (AID 1347407).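 Note: luminescence of HiBiT knocked into endogenous HLA-B as interferon-induced MHC class I level; % is set by controls: 0 for no effect and ±100 for the full control effect.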 The method in brief:
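Immortalized human myoblasts (C25cl48) with HiBiT knocked into endogenous HLA-B*08:01 were stimulated with 4 ng/ml IFN-beta and treated with compounds (8-point, 1:5, top 46 uM final) for 24 h at 37 C; HiBiT lytic luminescence read.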

Test [8] deals with Lysine-specific demethylase 5B (Homo sapiens) (UniProt Q9UGL1). In words: Optimization screen for KDM5B Histone Demethylases FDH coupled qHTS against the LOPAC library (AID 1347166). Note: 0% is about no effect. The method in brief:
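KDM5BDeltaAP (200nM final) in 50mM HEPES pH 7.5, 0.01% Tween-20 was preincubated with compound for 10 min at room temperature. A substrate mix of 12.5uM H3K4Me3, 25uM a-ketoglutarate, ascorbate, Fe2+, NAD+ and formaldehyde dehydrogenase was then added. NADH fluorescence (340/450 nm) was read initially and after 30 min.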

Test [9] can be described thus: qHTS for inhibitors of adenylyl cyclases using a fission yeast platform: a pilot screen against the NCATS LOPAC library (AID 1347410).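 Note: plate controls were DMSO vehicle for no effect and DPI positive control for full effect.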 An excerpt: PI: Charles S. Hoffman Ph.D
Boston College, 140 Commonwealth Ave., Chestnut Hill, MA
Assay Development and Screening Technology Laboratory (ADST)
National Center for Advancing Translational Sciences (NCATS), Rockville, MD
National Institute of Health (NIH), Bethesda, Maryland
The fission yeast Schizosaccharomyces pombe uses a cAMP signaling pathway to link glucose-sensing to Protein Kinase A activity in order to regulate cell growth, sexual development, gluconeogenesis, and exit from stationary phase. Here, we describe the successful functional expression of all ten mammalian adenylyl cyclase (AC) genes, along with the human GNAS G-alpha gene in this organism. By measuring expression of a PKA-repressed fbp1-GFP reporter together with direct measurements of intracellular cAMP levels, one can detect both basal AC activity from all ten AC genes as well as GNAS-stimulated activity from eight of the nine transmembrane ACs (tmACs; AC2-AC9).
Further confirmation and validation of active compounds lead to the identification of diphenyleneiodonium chloride (DPI) as an inhibitor of basal AC activity. This fluorescence based fbp1-GFP-GNAS screening technology could facilitate the development of therapeutic compounds that target GNAS or the ACs, an area in which there is significant unmet need. […]
5; Detector; 425V; Fluorescence; laser scanning cytometry. […]

The structures appear in SMILES notation. A number with no mark means an inactive call. Inconclusive results are not listed. Calls of active or inactive are those of the source. Calls come from the whole dose curve; as a rule, active = well fitted curve in the direction sought with a large enough effect; inconclusive = small, poorly fitted or top-dose-only effect, or another doubt; inactive = no such curve, though single readings can be large; an effect the other way counts as inactive or inconclusive.

Chain of Lysine-specific demethylase 5B (Homo sapiens) (Q9UGL1 whole entry, looked up): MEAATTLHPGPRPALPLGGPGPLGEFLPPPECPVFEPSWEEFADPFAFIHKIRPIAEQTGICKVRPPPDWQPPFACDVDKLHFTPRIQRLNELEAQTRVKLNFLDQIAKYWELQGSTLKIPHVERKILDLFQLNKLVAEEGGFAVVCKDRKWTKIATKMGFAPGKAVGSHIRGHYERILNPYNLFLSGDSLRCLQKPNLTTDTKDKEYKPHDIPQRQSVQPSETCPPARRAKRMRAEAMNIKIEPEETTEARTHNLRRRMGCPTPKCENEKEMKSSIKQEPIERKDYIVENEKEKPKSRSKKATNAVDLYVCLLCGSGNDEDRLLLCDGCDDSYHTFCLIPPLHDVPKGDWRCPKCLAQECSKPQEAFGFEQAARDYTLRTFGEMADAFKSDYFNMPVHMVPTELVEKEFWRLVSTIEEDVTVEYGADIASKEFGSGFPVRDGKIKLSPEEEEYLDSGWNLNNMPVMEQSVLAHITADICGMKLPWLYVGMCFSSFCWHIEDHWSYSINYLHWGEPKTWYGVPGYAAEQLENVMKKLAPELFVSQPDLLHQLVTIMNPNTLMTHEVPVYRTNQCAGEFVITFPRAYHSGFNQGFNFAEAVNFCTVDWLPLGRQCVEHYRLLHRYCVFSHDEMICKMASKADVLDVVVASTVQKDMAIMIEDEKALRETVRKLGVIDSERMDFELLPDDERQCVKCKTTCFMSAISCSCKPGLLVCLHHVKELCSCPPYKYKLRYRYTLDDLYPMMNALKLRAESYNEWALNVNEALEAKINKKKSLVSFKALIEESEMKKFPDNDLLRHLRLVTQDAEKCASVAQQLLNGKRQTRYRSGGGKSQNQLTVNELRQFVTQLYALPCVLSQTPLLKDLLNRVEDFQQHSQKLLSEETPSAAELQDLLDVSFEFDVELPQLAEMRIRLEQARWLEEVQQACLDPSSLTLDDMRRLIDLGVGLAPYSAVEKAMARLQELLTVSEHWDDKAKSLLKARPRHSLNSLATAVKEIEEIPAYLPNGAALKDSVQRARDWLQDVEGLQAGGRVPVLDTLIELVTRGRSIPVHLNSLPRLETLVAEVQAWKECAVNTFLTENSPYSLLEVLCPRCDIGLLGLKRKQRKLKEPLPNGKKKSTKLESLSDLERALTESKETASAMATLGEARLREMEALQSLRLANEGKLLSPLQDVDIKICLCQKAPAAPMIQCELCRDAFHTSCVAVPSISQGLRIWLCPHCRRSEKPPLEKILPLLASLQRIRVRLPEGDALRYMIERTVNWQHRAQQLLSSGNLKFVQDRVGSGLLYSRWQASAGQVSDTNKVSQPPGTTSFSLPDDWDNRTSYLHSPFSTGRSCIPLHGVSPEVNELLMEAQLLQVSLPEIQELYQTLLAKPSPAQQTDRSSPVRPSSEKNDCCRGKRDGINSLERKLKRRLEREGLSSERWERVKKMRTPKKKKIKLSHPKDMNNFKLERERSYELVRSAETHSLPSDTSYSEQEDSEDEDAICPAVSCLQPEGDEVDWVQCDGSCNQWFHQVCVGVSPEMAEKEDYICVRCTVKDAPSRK

In the case of `O=S(=O)(O)c1ccc2cc(N=Nc3cc(S(=O)(=O)O)c4cccnc4c3O)ccc2c1`, the Potency in [1] was 79.4 µM (active); in test [2] it was 0.562 µM (active); in test [3] it was 3.7 µM (active).
On to `N#CC1(c2cccc(C(=O)Nc3cc(Oc4ccc5nc(NC(=O)C6CC6)sc5n4)ccc3F)c2Cl)CC1`, for which the Potency in test [2] is 50.1 µM (active).
Consider `c1cc(OCCN2CCCCC2)cc(-c2n[nH]c3ccc(-c4ncn[nH]4)cc23)c1`, for which the Potency entry in test [3] was “inactive”.
For the compound `COc1ccc(-c2ccc3ncc4c(c3c2)n(-c2ccc(N3CCNCC3)c(C(F)(F)F)c2)c(=O)n4C)cn1`, the activity change, negative = inhibition in test [4] was 14.2% [at 12.7 µM]. For the same compound, the activity change, negative = cytotoxicity in [5] is -1.62% [at 4.93 µM]; in test [6], -5.65% [at 4.93 µM].
Take `COc1cc(Nc2nc3ccccc3nc2NS(=O)(=O)c2ccc(NC(=O)c3ccc(C)c(OC)c3)cc2)cc(OC)c1`: the figures for the Potency in test [4] and in [2] were 1.39 µM (active) and 8.91 µM (active), respectively. Further, the Potency result in [1] was “inactive”. The outcome in test [5] and in [6] was inactive.
In the case of `O=C(O)Cc1cccc(OCCCN(Cc2cccc(C(F)(F)F)c2Cl)CC(c2ccccc2)c2ccccc2)c1`, the values for the Potency in [4] and in test [2] were 1.56 µM (active) and 28.2 µM (active), respectively. Also, the compound was called inactive in [6].
`C=C1c2cccc(O)c2C(O)=C2C(=O)[C@@]3(O)C(O)=C(C(N)=O)C(=O)[C@@H](N(C)C)[C@@H]3[C@@H](O)[C@H]12`: in [4], the Potency was 15.6 µM (active).
In the case of `Cc1ccc2c(c1)C(=O)[C@]1(O)CCN(c3ccccc3)C1=N2`, the Potency result in test [4] and in test [3] was “inactive” each time.
For `Cc1nc(C(=O)NCC(=O)O)c(O)c2ccc(Oc3ccccc3)cc12`, the Potency in test [4] is 34.9 µM (active). Further, the call in test [5] and in test [6] was inactive. In addition, in [3], the Potency result is “inactive”.
Consider `C[C@H]1COC2=C1C(=O)C(=O)c1c2ccc2c1CCCC2(C)C`, for which, in [4], the Potency was 7.84 µM (active). Moreover, the outcome in [5] and in [6] was inactive. Further, the Potency entry in test [3] was “inactive”.
Turning to `N#CC(c1ccc(Cl)cc1)c1c(Cl)cc(-n2ncc(=O)[nH]c2=O)cc1Cl` (stereo not drawn), the Potency is 4.4 µM (active) in [4] and 35.5 µM (active) in test [2]. In addition, the result in test [5] and in test [6] was inactive.
Consider `CN(C)CC[C@H](CSc1ccccc1)Nc1ccc(S(=O)(=O)NC(=O)c2ccc(N3CCN(Cc4ccccc4-c4ccc(Cl)cc4)CC3)cc2)cc1[N+](=O)[O-]`, for which the Potency in test [2] was 0.708 µM (active).
As to `COc1ccc(-c2nc3ccc(C4=NNC(=O)CC4C)cc3[nH]2)cc1` (stereo not drawn), the call in [7] was inactive.
As for `O=C(Nc1ccccc1)Nc1ccc(-c2ccc(C(=O)[C@H]3CCC[C@H]3C(=O)O)cc2)cc1`, the Potency in test [4] was 3.92 µM (active); in test [2], 14.1 µM (active). In addition, the Potency result in test [1] and in [3] was “inactive” throughout. In addition, the compound was called inactive in test [5] and in test [6].
Turning to `O=c1cc(-c2ccc(O)c(O)c2)oc2cc(O)cc(O)c12`, the Potency in test [4] is 28.2 µM (active); in [1], 70.8 µM (active). Moreover, in [2], the Potency entry was “inactive”. For the same compound, the activity change, negative = inhibition in test [3] was 46.1% [at 3.57 µM].
As to `CC[C@H](C)n1cc(C)c2c(C(=O)NCc3c(C)cc(C)[nH]c3=O)cc(-c3ccc(N4CCNCC4)nc3)cc21`, the Potency result in test [4] and in test [3] was “inactive” each time. Further, the call in test [5] and in test [6] was inactive.
`Fc1ccc(C(c2ccc(F)cc2)N2CCN(CC=Cc3ccccc3)CC2)cc1`: the Potency entry in test [4] is “inactive”. The result in test [5] was inactive.
As to `C[C@@H]1C[C@H]2[C@@H]3CCC4=CC(=O)C=C[C@]4(C)[C@@]3(F)[C@@H](O)C[C@]2(C)[C@@]1(O)C(=O)CO`, the outcome in test [7] was inactive.
For `C[C@H]1O[C@@H](n2cc(F)c(=O)[nH]c2=O)[C@H](O)[C@H]1O`, in test [8], the compound was called inactive.
On to `COc1cc(Cl)cn2c(-c3cccc(NC4CNC4)n3)cnc12`, for which the compound was classed as inactive in test [5] and in [6]. Also, in test [3], the Potency result was “inactive”.
Take `COc1ccnc(CS(=O)c2nc3ccc(OC(F)F)cc3[nH]2)c1OC` (stereo not drawn): the outcome in [7] was inactive.
For `OC[C@H]1O[C@@H](OCCc2ccc(O)cc2)[C@H](O)[C@@H](O)[C@H]1O`, in test [7], the compound was called inactive.
On to `CCCCC[C@H](O)C=C[C@H]1[C@H](O)CC(=O)[C@H]1CCCCCCC(=O)O`, for which the Potency entry in test [4] and in [3] was “inactive” throughout. For the same compound, the call in [5] and in test [6] was inactive.
Turning to `O=C1Nc2ccc(I)cc2C1=Cc1cc(Br)c(O)c(Br)c1`, the Potency in test [4] was 24.8 µM (active). Besides, the result in test [5] and in test [6] was inactive. In addition, in test [3], the Potency result was “inactive”.
As for `O=C(Nc1cccc2c(=O)cc(-c3nn[nH]n3)oc12)c1ccc(OCCCCc2ccccc2)cc1`, the Potency was 1.75 µM (active) in [4] and 28.2 µM (active) in [1]. Also, the result in test [5], in test [6] and in test [7] was inactive.
Consider `CC(C)c1onc(-c2c(Cl)cccc2Cl)c1COc1ccc(C=Cc2cccc(C(=O)O)c2)c(Cl)c1`, for which, in test [4], the Potency is 1.56 µM (active). In addition, in test [6], the compound was called inactive.
In the case of `CN(C)CCN(Cc1ccc(Cl)cc1)c1ccccn1`, in [7], the call was inactive.
Consider `C=CCc1cccc(C=NNC(=O)CN2CCN(Cc3ccccc3)CC2)c1O`, for which, in [9], the result was inactive.
For the compound `CCOC(=O)[C@H](CCc1ccccc1)N[C@@H](C)C(=O)N1CCCC1C(=O)O` (stereo partly drawn), the Potency result in test [4] and in test [3] was “inactive” each time. Further, the outcome in test [5] and in test [6] was inactive.
For the compound `OC(c1cc(C(F)(F)F)nc2c(C(F)(F)F)cccc12)C1CCCCN1` (stereo not drawn), the result in test [5] was inactive. The Potency in test [3] was 16.5 µM (active).
`CCCCOCCOc1nc(-c2ccc(C(=O)O)c(F)c2)sc1C`: the Potency in test [4] is 49.3 µM (active). Further, the compound was called inactive in test [5] and in test [6]. Moreover, in test [3], the Potency entry is “inactive”.

For the origin of these results see PubChem BioAssay (NCATS).
